Potency and affinity values are given separately. Activity calls are given as the source filed them.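 The calls were made as follows: active = every repeat run showing a signal drop whose fitted half-maximal concentration is at most twice the top tested concentration; inconclusive = repeat runs disagree, or flat partial drop, or poor fit; inactive = the rest.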
experiment: HEK293T cytotoxicity, dose response, cytotoxicity control for miR-122 modulator project, cell-based, activator set, cherry-pick (AID 720690); conditions: HEK293T viability, CellTiter-Glo luminescence, 48 h; series mostly up to 26 µM; activity change, negative = cytotoxicity: at the top concentration;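 also: 0% = neutral control wells and -100% = MG132 cytotoxic control wells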

Row | Structure (SMILES) | activity change, negative = cytotoxicity
1 | O=C(COc1ccccc1F)N1CCc2ccccc2C1 | 0.158% (inactive)
2 | C/C=C/c1ccc([C@H]2[C@@H](CO)N[C@@H]2CN(CC(C)C)C(=O)c2ccccn2)cc1 | 13.9% (inactive)
3 | Cn1c(-c2ccc(N)cc2)nc2ccccc21 | -17.9% (inactive)
4 | Cc1ccc(-n2ncc(C(=O)Nc3cc(Cl)ccc3C)c2C2CCNCC2)cc1C | -5.6% (inactive)
